# Assay results published in PubChem BioAssay AID1894 (NMMLSC, 2009).
# In all, about 5,900 compounds went through this assay and about 100 (1.7%) were called active. This is one part of a sample in which actives are shown more often than they occur. A number with no mark means an inactive call.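 Rule for the calls: active = binding response below 72% of control, or above a set upper limit, though filed actives all read lower; inactive = the rest.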
# Molecular target: Mitogen-activated protein kinase kinase kinase 3 (Homo sapiens) (UniProt Q99759)
# Test: MEKK3 wild-type PB1 binding to MEK5, inhibitors, confirmation, biochemical, bead multiplex flow cytometry, single concentration, wildtype (AID 1894);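 note: 100% = DMSO only wells and 0% = binding blocked by excess unlabeled MEK5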
# Conditions: Alexa488-MEK5 binding to MEKK3, at 10 µM, stronger effect = lower value
# Chain of Mitogen-activated protein kinase kinase kinase 3 (Homo sapiens) (Q99759 whole entry, looked up): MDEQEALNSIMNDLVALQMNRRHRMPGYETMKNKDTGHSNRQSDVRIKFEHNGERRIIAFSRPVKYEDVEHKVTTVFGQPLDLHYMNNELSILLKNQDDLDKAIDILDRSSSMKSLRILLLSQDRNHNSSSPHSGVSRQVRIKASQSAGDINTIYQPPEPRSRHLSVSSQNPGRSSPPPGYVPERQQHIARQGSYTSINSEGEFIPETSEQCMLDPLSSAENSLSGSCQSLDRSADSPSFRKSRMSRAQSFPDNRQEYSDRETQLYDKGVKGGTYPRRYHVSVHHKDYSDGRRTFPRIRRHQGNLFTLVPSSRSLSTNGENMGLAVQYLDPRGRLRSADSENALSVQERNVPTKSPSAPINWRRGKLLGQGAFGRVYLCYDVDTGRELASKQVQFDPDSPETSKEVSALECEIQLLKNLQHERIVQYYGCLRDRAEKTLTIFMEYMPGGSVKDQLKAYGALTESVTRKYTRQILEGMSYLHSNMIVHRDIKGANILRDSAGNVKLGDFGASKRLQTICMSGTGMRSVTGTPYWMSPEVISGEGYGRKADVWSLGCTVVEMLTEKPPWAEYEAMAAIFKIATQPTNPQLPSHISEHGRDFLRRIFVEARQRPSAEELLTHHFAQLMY
row,SMILES,binding response (% of control)
1,CCN1CCN(c2nc(Nc3cc(OC)ccc3OC)nc(Nc3cc(OC)ccc3OC)n2)CC1,106%
2,Cc1nn(-c2ccccc2)c(C)c1NC(=O)CCl,97%
3,COc1ccc(-c2[nH]ncc2CN(C)Cc2c(C)n[nH]c2C)c(OC)c1,109%
4,O=C(c1cnn(-c2ccc(Cl)cc2)c1)c1ccccc1O,110%
5,Cc1ccccc1CCN(CC(=O)NC1CCCCC1)C(=O)c1csnn1,97%
6,O=C(O)CC(Cc1ccccc1)C(=O)Nc1ccc([N+](=O)[O-])cc1 (configuration not stated),100%
7,COC(=O)C1=NN(c2ccccc2)C2C(=O)N(c3ccccc3OC)C(=O)C12 (configuration not stated),103%
8,Cn1ccc(=Nc2ccc(NC(=O)c3ccc(N=c4ccn(C)c5ccc([N+](=O)[O-])cc45)cc3)cc2)cc1,105%
9,CC(=O)N1CCN(S(=O)(=O)c2ccc(C)c([N+](=O)[O-])c2)C1C(C)C (configuration not stated),97%
10,Cn1c(=NC(=O)CSCC(=O)N2CCCCC2)sc2ccccc21,104%
11,N=C1/C(=C/c2cccn2-c2cccc([N+](=O)[O-])c2)C(=O)N=C2SC=CN12,100%
12,CCOc1ccc(S(=O)(=O)NCCCn2ccnc2)cc1NC(C)=O,97%
13,CC(C)CC(=O)N1CCN(Cc2ccccc2Br)CC1,107%
14,CC1(C)Cc2cccc(OCC(=O)N3CCN(c4ccc([N+](=O)[O-])cc4)CC3)c2O1,103%
15,COc1ccccc1OCCNCC(O)COc1cccc2[nH]c3ccccc3c12 (configuration not stated),100%
16,Cc1ccc(C)c(CN2CCC(CNC(=O)Nc3ccc(C)c(F)c3)CC2)c1,107%
17,C=CCN1C=C2C(=O)C(C)(OC(=O)CCc3ccccc3)C(=O)C=C2C=C1c1ccc(C#N)cc1 (configuration not stated),103%
18,O=C(NC1CCN(Cc2ccccc2)CC1)c1cc(Br)c(Br)[nH]1,110%
19,O=C(NCCCN1CCCCCC1)C1CC(=O)N(C2CCCC2)C1 (configuration not stated),2% (active)

row,SMILES,binding response (% of control)
1,Cc1cnc(NC(=O)Cn2cnc3c2c(=O)n(C)c(=O)n3C)s1,97%
2,COc1cccc(Nc2ncccc2C(=O)O)c1,101%
3,COc1ccccc1CC(=O)Nc1ccc([N+](=O)[O-])cc1OC,98%
4,O=C(OCc1cc(Cl)ccc1OC(F)F)c1cccnc1,97%
5,O=C(Nc1ccc2ccccc2c1)Nc1ccc2snnc2c1,105%
6,CCOC(=O)c1c(-c2ccccc2)csc1NC(=S)NC(=O)c1ccccc1,102%
7,C=C(C)C1CC=C(C)/C(=N\NC(=O)CNc2ccccc2OC)C1 (configuration not stated),109%
8,CCOc1cc(C(=O)OCC(=O)Nc2cccc(C)c2)ccc1OCC(=O)N1CCOCC1,106%
9,Cc1ccccc1-c1ccc(Nc2ccc(C(=O)N3CCOCC3)cc2)nn1,102%
10,C=CCn1c(P(C)(=O)O)nc2ccccc21,97%
11,COc1ccc(SC[C@H](Cc2ccccc2)N2CCN(CCc3ccccc3)CCC2=O)cc1,107%
12,COc1cccc(C2CC(c3ccccc3)=NN2S(=O)(=O)c2ccccc2)c1OC (configuration not stated),100%
13,COc1ccc(CC(=O)N2N=C(C)CC2(O)C(F)(F)F)cc1 (configuration not stated),98%
14,CNC(=O)/C(=C\C=C\c1ccccc1)NC(=O)c1ccc([N+](=O)[O-])cc1,107%
15,Cc1ccc(N(CCC(=O)O)S(=O)(=O)c2cccc(C(F)(F)F)c2)cc1,102%
16,CC(C)(C)NC(=O)Cn1cnc([N+](=O)[O-])n1,97%
17,CCn1c(NC(=O)c2ccccc2)c(-c2cccs2)c(=O)c2ccccc21,101%
18,O=c1[nH]c(=S)[nH]c2[nH]c(=S)[nH]c12,100%
19,O=C(CN1C(=O)c2cccnc2Oc2ccc(Cl)cc21)Nc1ccc(F)cc1,103%

row,SMILES,binding response (% of control)
1,O=C(NCCC1=CCCCC1)c1ccc(Cl)c([N+](=O)[O-])c1,106%
2,COc1cccc(/C(C)=N/Nc2ncc(Cl)cc2Cl)c1,108%
3,CN(C)CCCNC(=S)N1CCN(c2nc(-c3ccccc3)cs2)CC1,102%
4,O=C(/C=C/Nc1ccccc1)c1cnc(-c2ccccc2)s1,106%
5,CN(CC(=O)Nc1cccc(F)c1)CC(=O)Nc1cccc([N+](=O)[O-])c1,103%
6,CN(C)CC(O)COc1ccc(C(C)(C)c2ccc(OCC(O)CN(C)C)cc2)cc1 (configuration not stated),111%
7,COc1cc(/C=C2\SC(=S)N(Nc3ncc(C(F)(F)F)cc3Cl)C2=O)cc(OC)c1OC,90%
8,C[N+](C)(C)CCNC(=O)c1c(O)c2c([nH]c1=O)CCCC2,99%
9,O=C(Nc1ccc(Cl)cn1)c1cnn2cccnc12,105%
10,CCOC(=O)c1cc2occc2n1CC(=O)N1CCN(C(=O)c2ccco2)CC1,95%
11,COc1cccc(NC(=S)NCc2ccccn2)c1,96%
12,O=C(O)CCCC(=O)Nc1ccc(Oc2cccc(C(F)(F)F)c2)nc1,105%
13,CCOC(=O)Cc1csc(NC(=O)CSc2nc(C)cc(=O)[nH]2)n1,99%
14,Cc1nc2cc(S(=O)(=O)C(F)(F)F)ccc2s1,101%
15,CCC(C)OC(=O)C(C)Oc1ccc(-c2ccccc2)cc1 (configuration not stated),108%
16,O=C(Cc1cccs1)N/N=C/c1ccc(OCc2ccccc2)cc1,104%
17,CCc1nnc(NC(=O)c2sc3nc(C)cc(COC)c3c2N)s1,105%
18,O=C(NCCN1CCOCC1)[C@H](Cc1ccccc1)N1C(=O)c2ccccc2C1=O,100%
19,Cc1cc(Cl)ccc1OCc1nc(-c2ccncc2)no1,79%
